Records with an inconclusive call do not appear. The source made the active and inactive calls. Calls come from the whole dose curve; as a rule, active = well fitted curve in the direction sought with a large enough effect; inconclusive = small, poorly fitted or top-dose-only effect, or another doubt; inactive = no such curve, though single readings can be large or run the other way.
Target: Lysosomal acid glucosylceramidase (Homo sapiens) (UniProt P04062)
Assay: qHTS Assay for Inhibitors and Activators of N370S glucocerebrosidase as a Potential Chaperone Treatment of Gaucher Disease: Primary Screen Confirmation;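 for Potency: enzyme source is Gaucher patient spleen homogenate not purified recombinant protein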
Details: N370S glucocerebrosidase enzyme activity, fluorogenic substrate; series mostly up to 54 µM
Procedure, shortened: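 Patient-spleen homogenate carrying N370S GC (27 ug) in pH 5.0 citrate buffer with 0.01% Tween-20, 1 mM 4-methylumbelliferyl-beta-glucoside, 40 min at 37C; fluorescence 365/440 nm after NaOH/glycine stop; AC50 from Hill fits.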
Potency is the fitted concentration of half-maximal effect.

Sequence of Lysosomal acid glucosylceramidase (Homo sapiens) (P04062 whole entry N409S): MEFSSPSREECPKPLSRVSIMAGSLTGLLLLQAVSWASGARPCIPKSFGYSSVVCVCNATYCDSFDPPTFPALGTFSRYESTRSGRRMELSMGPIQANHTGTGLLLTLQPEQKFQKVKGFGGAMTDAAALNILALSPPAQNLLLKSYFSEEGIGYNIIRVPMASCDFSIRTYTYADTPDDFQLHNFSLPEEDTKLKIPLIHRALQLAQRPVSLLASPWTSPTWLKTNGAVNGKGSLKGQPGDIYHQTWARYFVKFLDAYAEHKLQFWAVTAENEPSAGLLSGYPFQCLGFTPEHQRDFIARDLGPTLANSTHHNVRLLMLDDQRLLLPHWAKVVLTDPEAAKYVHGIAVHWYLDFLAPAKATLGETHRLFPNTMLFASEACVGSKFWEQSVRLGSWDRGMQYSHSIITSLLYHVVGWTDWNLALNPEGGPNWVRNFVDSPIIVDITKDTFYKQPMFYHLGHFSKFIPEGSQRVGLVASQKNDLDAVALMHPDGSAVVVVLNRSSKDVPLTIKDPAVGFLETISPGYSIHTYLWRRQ

Question: O=C(/C=C/c1ccc(O)cc1)c1ccc(O)cc1O was tested. Which Potency did it give?
Answer: 11.2 µM (active)

Question: With COc1ccc(S(=O)(=O)N2CCN(c3nc(-c4cccs4)nc4ccccc34)CC2)cc1 as the compound, how does the Potency read?
Answer: 0.819 µM (active)

Question: How did the Potency turn out when CCOC(=O)c1ccc(S(=O)(=O)N2CCN(c3nc(-c4cccs4)nc4ccccc34)CC2)cc1 was run?
Answer: 0.819 µM (active)

Question: How did the Potency turn out when O=C(NCCCc1cnc[nH]1)NCCCN(Cc1ccc(Cl)c(Cl)c1)c1ccc(Br)cn1 was run?
Answer: 1.03 µM (active)

Question: Which Potency does the source give for Cc1ccc(S(=O)(=O)N(C)CCN(C)c2nc(-c3cccs3)nc3ccccc23)cc1 here?
Answer: 2.25 µM (active)

Question: With O=S(=O)(c1ccc2c(c1)OCO2)N1CCN(c2nc(-c3cccs3)nc3ccccc23)CC1 as the compound, how does the Potency read?
Answer: 0.291 µM (active)

Question: Which Potency does the source give for C#CCOCCOCCOCCNc1nc(N2CCN(C(=O)CCCCCCCCCCNC(=O)[C@H](CCCCN)n3cc(CCCC(=O)O)nn3)CC2)nc(N2CCN(C(=O)CCCCCCCCCCNC(=O)[C@H](CCCN=C(N)N)n3cc(C[C@@H](C)CC)nn3)CC2)n1 here?
Answer: 8.19 µM (active)

Question: COc1cccc(NC(=O)CSc2nc3c(sc4ccccc43)c(=O)n2CCCN2CCCC2)c1 was tested. Which Potency did it give?
Answer: inactive

Question: How did the Potency turn out when CCOc1ccc(S(=O)(=O)N2CCN(c3nc(-c4ccccc4)nc4ccccc34)CC2)cc1 was run?
Answer: 4.11 µM (active)

Question: S=C(NCCCCN(Cc1ccc(Cl)cc1)c1ccc(Br)cn1)NCCCc1cnc[nH]1 was tested. Which Potency did it give?
Answer: 0.635 µM (active)

Question: With O=S(=O)(/C=C/c1ccccc1)N1CCN(c2nc(-c3ccccc3)nc3ccccc23)CC1 as the compound, how does the Potency read?
Answer: 11.6 µM (active)

Question: For CC(=O)c1ccccc1S(=O)(=O)N1CCN(c2nc(-c3cccs3)nc3ccccc23)CC1, which Potency is on record?
Answer: 3.26 µM (active)

Reference: PubChem BioAssay AID2590 (National Center for Advancing Translational Sciences (NCATS), 2010)
